Experimental findings from PubChem BioAssay (NCATS) are described below.

Values joined by “and” are separate entries in the source; they are usually repeats but may differ in a detail not shown here. Equal values may be shown once. Records with an inconclusive call do not appear. Active and inactive are the calls of the source. Unless noted, the call rests on the fitted dose curve; in most records, active means well fitted curve in the direction sought with a large enough effect; inconclusive means small, poorly fitted or top-dose-only effect, or another doubt; inactive means no such curve, though single readings can be large; an effect the other way counts as inactive or inconclusive.

Test [1] addresses Catechol O-methyltransferase (Homo sapiens) (UniProt P21964). The test can be described thus: Confirmatory Screen for Target Class Profiling of Small Molecule Inhibitors of Methyltransferases (AID 1745852; calls by dose curve; further: potency means the concentration at half of the fitted maximal effect). The following applies: MTase-Glo luminescence, SAH detection, recombinant enzyme; measured here: COMT max response; stronger effect = lower value.
The target in test [2] is Guanidinoacetate N-methyltransferase (Homo sapiens) (UniProt Q14353). The test is described as above. The following applies: MTase-Glo luminescence, SAH detection, recombinant enzyme; activity change, negative = inhibition: at 57.3 µM (top of the series) unless noted.
Test [3] has as its target Nicotinamide N-methyltransferase (Homo sapiens) (UniProt P40261). The description is as above. To be noted: MTase-Glo luminescence, SAH detection, recombinant enzyme; measured here: NNMT max response; stronger effect = lower value.
The target of test [4] is Phenylethanolamine N-methyltransferase (Homo sapiens) (UniProt P11086). The test is described as above. To be noted: MTase-Glo luminescence, SAH detection, recombinant enzyme; measured here: PNMT max response; stronger effect = lower value.
Phenylethanolamine N-methyltransferase (Homo sapiens), sequence (P11086 whole entry, looked up): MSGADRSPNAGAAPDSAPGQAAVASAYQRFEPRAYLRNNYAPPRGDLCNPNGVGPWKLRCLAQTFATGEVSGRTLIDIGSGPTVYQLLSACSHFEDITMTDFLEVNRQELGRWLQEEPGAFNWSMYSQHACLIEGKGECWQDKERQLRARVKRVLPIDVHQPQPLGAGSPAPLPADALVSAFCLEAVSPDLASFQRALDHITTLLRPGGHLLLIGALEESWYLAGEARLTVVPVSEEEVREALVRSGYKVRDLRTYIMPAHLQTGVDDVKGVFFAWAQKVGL
The target of test [5] is Glutathione peroxidase 1 (Homo sapiens) (UniProt P07203). The test can be described thus: Primary qHTS Assay for Inhibitors of Recombinant Selenoprotein Glutathione Peroxidase 1 (GPX1) (AID 1845191). Further: nearly all actives have a fitted effect of over 65% in size. To be noted: recombinant GPX1, GR-coupled NADPH fluorescence, 15 min; series mostly up to 48.8 µM. Summed up:
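Recombinant GPX1 (10 nM final) was preincubated with compound for 30 min at room temperature, then reacted with 1 mM GSH, 0.5 mM CHP, 0.5 mM NADPH and 100 nM glutathione reductase; NADPH fluorescence (340/450 nm) was read at 0 and 15 min.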

Test [6] concerns the target Phospholipid hydroperoxide glutathione peroxidase GPX4 (Homo sapiens) (UniProt P36969). The test can be described thus: Primary qHTS Assay for Inhibitors of Recombinant Selenoprotein Glutathione Peroxidase 4 (GPX4) (AID 1845192). Further: nearly all actives have a fitted effect of over 65% in size. Further: potency means the concentration at half of the fitted maximal effect. On activity change, negative = inhibition: on the % scale 0 is the no-effect control and ±100 the full control effect. To be noted: recombinant GPX4, GR-coupled NADPH fluorescence, 15 min; series mostly up to 50 µM. The gist of the method: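 GR-coupled readout: 100 nM GR, 1 mM GSH, 0.5 mM NADPH; NADPH fluorescence (ex 340/em 450 nm) read at t=0 and after 15 min RT. GPX4 200 nM, preincubated 30 min with compound; substrate 0.5 mM CHP.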
A general note: Quantitative high-throughput screening tests each substance at several concentrations.

Test [7] addresses Luciferin 4-monooxygenase (Photinus pyralis) (UniProt P08659). The test can be described thus: Primary firefly luciferase (FLuc) qHTS assay for identification of artifact compounds. (AID 1845220). Further: nearly all actives have a fitted effect of over 60% in size.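 On activity change, negative = inhibition: plate controls were DMSO vehicle for no effect and no enzyme for full effect.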 The following applies: purified firefly luciferase, luminescence, 5 min; series mostly up to 54.1 µM. Summed up: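 Reaction readout was CCD-imaged luminescence, taken 5 min after adding 10 nM purified firefly enzyme to compound-treated wells holding 10 uM luciferin and ATP in pH 7.6 buffer.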

Test [8] can be described thus: Primary fluorescence-based thiol-reactive (MSTI) qHTS assay for identification of artifact compounds. (AID 1845221).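 Further: thiol-reactive compounds lower the probe fluorescence signal; nearly all actives have a fitted effect of over 65% in size.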 To be noted: MSTI thiol-reactivity probe, 1 h; series mostly up to 53.8 µM. Summed up: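 Thiol-reactive compounds detected by quenching of 4 uM MSTI fluorescence (525/598 nm) after 1 h room-temperature dark incubation in PBS pH 7.4, 2% DMSO. qHTS titration; percent inhibition Hill-fitted against Acetyl-MSTI/MSTI controls.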

The subject of test [9] is Nanoluciferase (engineered Oplophorus gracilirostris luciferase). The test can be described thus: Primary Nanoluciferase (NLuc) qHTS assay for identification of artifact compounds. (AID 1845222).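 Further: NLuc secreted into diluted conditioned medium of S16 cells; 0% = DMSO and -100% = no enzyme.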 The following applies: NLuc-conditioned medium, Nano-Glo luminescence, 5 min; series mostly up to 54.1 µM. Summed up:
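Concentration-response data were obtained by luminescence after 5 min with Nano-Glo substrate at 1:100. The enzyme was diluted S16 NLuc-expressing cell medium, preincubated with compound for 15 min at RT. Curves were fitted with a 4-parameter Hill model.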

Test [10] in a line: Quantitative High-Throughput drug screen in 47 multiple myeloma cell lines against the NCATS MIPE library collection: FR4_PLB cell viability assay (AID 1918924; further: nearly all actives have a fitted effect of over 35% in size; further: potency means the concentration at half of the fitted maximal effect). The following applies: FR4_PLB myeloma cells viability, CellTiter-Glo ATP, 48 h; series mostly up to 45.8 µM. The gist of the method:
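CellTiter-Glo luminescence (ATP) after 48 h compound exposure, 37C/5% CO2; 500 cells/well; MIPE 4.0 approved/investigational drugs pinned in; DMSO = 100%, media only = 0% viability.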
(In general: Cellular ATP, detected with luciferase, serves as a proxy for viable cell number.)

Test [11] is described as follows: Primary redox qHTS assay for identification of artifact compounds. (AID 1845223). To be noted: Amplex Red/HRP redox cycling with DTT, fluorescence; series mostly up to 53.8 µM. Summed up: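 Amplex Red (25 uM) and HRP (250 mU/mL) in HBSS, with compounds for 15 min, then 250 uM DTT for 30 min, room temperature, dark. Fluorescence 525/598 nm read; normalized to DMSO and 10 uM DA3003; Hill fit.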

Test [12] can be described thus: NCATS anti-infectives library activity on the primary C. elegans qHTS viability assay (AID 1745855; calls by dose curve; further: potency means the concentration at half of the fitted maximal effect). The following applies: C. elegans worm area imaging, day 7; series mostly up to 41.8 µM. Summed up:
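Viability is taken from GFP fluorescence of PE254-GFP-FLuc C. elegans imaged by laser cytometry over 7 days. Ten L1 worms per well grow at 21 °C on TOP10 E. coli capsules with titrated compound; levamisole marks toxicity.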

In test [13] the target is Metallo-beta-lactamase type 2 (Klebsiella pneumoniae) (UniProt C7C422). The test can be described thus: qHTS to identify inhibitors of the New Delhi Metallo-beta-lactamase (NDM): assay validation screen against the NCATS LOPAC Collection (AID 1794843). Further: on the % scale 0 is the no-effect control and ±100 the full control effect. The following applies: NDM-1 enzyme, nitrocefin hydrolysis, absorbance 485 nm; series mostly up to 38.4 µM. The gist of the method:
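Absorbance at 485 nm from nitrocefin turnover (50 uM solution added), read at plateau, gives the read-out. Compounds in DMSO were incubated first with 2 nM final NDM-1 in pH 7.0 HEPES buffer containing 1 uM ZnSO4 and 0.01% Tween20.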

Phospholipid hydroperoxide glutathione peroxidase GPX4 (Homo sapiens), sequence (P36969 whole entry, looked up): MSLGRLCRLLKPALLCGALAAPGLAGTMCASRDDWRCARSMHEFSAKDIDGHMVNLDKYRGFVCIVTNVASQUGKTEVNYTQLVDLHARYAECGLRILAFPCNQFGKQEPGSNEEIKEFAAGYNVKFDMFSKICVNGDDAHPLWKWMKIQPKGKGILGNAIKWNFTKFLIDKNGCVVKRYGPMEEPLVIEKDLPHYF
Glutathione peroxidase 1 (Homo sapiens), sequence (P07203 whole entry, looked up): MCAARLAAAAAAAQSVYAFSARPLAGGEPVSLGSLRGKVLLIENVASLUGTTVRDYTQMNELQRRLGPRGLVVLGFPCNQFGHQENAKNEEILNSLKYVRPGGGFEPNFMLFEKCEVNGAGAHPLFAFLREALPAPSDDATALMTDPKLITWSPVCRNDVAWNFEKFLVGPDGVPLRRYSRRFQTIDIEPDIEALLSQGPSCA
Nicotinamide N-methyltransferase (Homo sapiens), sequence (P40261 whole entry, looked up): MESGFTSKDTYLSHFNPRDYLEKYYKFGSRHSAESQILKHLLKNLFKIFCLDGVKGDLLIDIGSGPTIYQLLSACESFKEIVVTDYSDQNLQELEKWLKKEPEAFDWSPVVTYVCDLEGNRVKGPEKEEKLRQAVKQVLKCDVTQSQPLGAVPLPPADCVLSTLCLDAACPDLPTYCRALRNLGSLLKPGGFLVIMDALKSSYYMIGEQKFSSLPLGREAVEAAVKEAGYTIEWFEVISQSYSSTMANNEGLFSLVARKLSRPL
Catechol O-methyltransferase (Homo sapiens), sequence (P21964 whole entry, looked up): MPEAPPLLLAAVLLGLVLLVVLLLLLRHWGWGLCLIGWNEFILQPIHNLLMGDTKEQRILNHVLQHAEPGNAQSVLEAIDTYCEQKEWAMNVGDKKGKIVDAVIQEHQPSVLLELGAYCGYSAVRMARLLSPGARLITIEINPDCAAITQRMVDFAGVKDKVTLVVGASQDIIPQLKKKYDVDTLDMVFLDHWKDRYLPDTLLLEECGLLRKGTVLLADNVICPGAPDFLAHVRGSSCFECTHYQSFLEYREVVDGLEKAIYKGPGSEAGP
Metallo-beta-lactamase type 2 (Klebsiella pneumoniae), sequence (C7C422 whole entry, looked up): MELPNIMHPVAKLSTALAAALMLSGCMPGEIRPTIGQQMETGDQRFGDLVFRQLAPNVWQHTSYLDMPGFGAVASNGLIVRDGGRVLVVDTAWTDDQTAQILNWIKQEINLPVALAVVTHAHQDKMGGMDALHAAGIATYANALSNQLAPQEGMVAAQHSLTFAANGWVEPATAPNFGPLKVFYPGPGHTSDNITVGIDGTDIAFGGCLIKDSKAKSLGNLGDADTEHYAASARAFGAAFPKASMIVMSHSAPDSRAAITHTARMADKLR

As to `Nc1ncnc2c1c(-c1cccc(OCc3ccccc3)c1)cn2C1CC(CN2CCCC2)C1` (configuration not stated), the activity in [1] was -58.1%; in test [3] it was -68.2%; in test [4] it was -98.1%. The Potency was 27.1 µM (active) in test [2] and 26.4 µM (active) in [10]. The Potency entry in test [5], in [6], in [7], in [8] and in test [9] was “inactive” throughout.
For `CN1CCC(CNc2ccc3ncc(-c4cccc(OC(F)(F)F)c4)n3n2)CC1`, the values for the activity in [1], in test [3] and in test [4] were -52.2%, -51.9% and -68.8%, respectively. In addition, the Potency was 30.4 µM (active) in test [2]; 22.7 µM (active) and 14.3 µM (active) in test [6]; 18.7 µM (active) in test [10]. Further, the Potency result in test [7], in test [8], in test [9] and in [11] was “inactive” each time.
Turning to `CC(C)C[C@H](NC(=O)CNC(=O)c1cc(Cl)ccc1Cl)B(O)O`, the Potency in test [12] is 1.29 µM (active).
`O=c1c2ccccc2nc2n1CCc1c-2[nH]c2ccccc12`: the outcome in [13] was “inactive”.
In the case of `CC(=O)Nc1nc(C)c(-c2ccc(Cl)c(S(=O)(=O)NCCO)c2)s1`, the Potency entry in [5], in test [6], in test [7], in test [8] and in [9] was “inactive” throughout. Besides, the Potency in [10] was 13.2 µM (active).
On to `COc1cc2c(Oc3ccc(NC(=O)C4(C(=O)Nc5ccc(F)cc5)CC4)cc3F)ccnc2cc1OCCCN1CCOCC1`, for which the Potency entry in test [5], in [6], in [7], in test [8] and in test [9] was “inactive” each time. Also, in test [10], the Potency is 14.8 µM (active).
Take `COc1cccc(Nc2c(C(N)=O)cnc3c(C)cc(S(=O)(=O)c4cccc(C(=O)N(C)C)c4)cc23)c1`: the Potency entry in test [5], in test [6], in test [7], in test [8], in [9] and in [11] was “inactive” each time. The Potency result in [10] is “inactive”.
With `Cc1cn(-c2cc(NC(=O)c3ccc(C)c(Nc4nccc(-c5cccnc5)n4)c3)cc(C(F)(F)F)c2)cn1`, the Potency entry in [5], in test [6], in [7], in test [8], in [9] and in test [11] was “inactive” each time. The Potency in test [10] was 20.9 µM (active).
Turning to `COc1ccc(F)c(F)c1C(=O)c1cnc(NC2CCN(S(C)(=O)=O)CC2)nc1N`, the Potency result in test [5], in test [6], in test [7], in test [8] and in test [9] was “inactive” in each case. In test [10], the Potency is 2.35 µM (active).
With `Cc1cn2c(-c3cn[nH]c3)cnc2c(Nc2ccc(C(=O)N3CCNCC3)cc2F)n1`, the Potency entry in [5], in test [6], in [7], in test [8] and in test [9] was “inactive” in each case. The Potency in [10] is 16.6 µM (active).
Regarding `NC(=O)c1c(OCc2c(F)cc(Br)cc2F)nsc1NC(=O)NCCCCN1CCCC1`, the Potency entry in [5], in [6], in test [7], in test [8], in [9] and in test [11] was “inactive” each time.
Regarding `O=C(Nc1cn[nH]c1-c1nc2ccc(CN3CCOCC3)cc2[nH]1)NC1CC1`, the Potency entry in [5], in test [6], in test [7], in [8], in test [9] and in [11] was “inactive” each time. Also, in test [10], the Potency is 2.35 µM (active).
Turning to `CCCn1c(=O)c2[nH]c(-c3cnn(Cc4cccc(C(F)(F)F)c4)c3)nc2n(CC)c1=O`, the Potency entry in [5], in [6], in [7], in test [8] and in test [9] was “inactive” each time. In [10], the Potency was 5.9 µM (active).
Consider `Cc1cc(Nc2cc(CN3CCOCC3)c3nc(C)c(Cc4ccc(Cl)cc4F)n3n2)n[nH]1`, for which the Potency result in [5], in test [6], in [7], in [9] and in [11] was “inactive” each time.
In the case of `CC1COC2(CCN(c3nc(=O)c4cc(C(F)(F)F)cc([N+](=O)[O-])c4s3)CC2)O1` (configuration not stated), the Potency result in test [5], in [6], in test [7], in test [9], in test [11] and in test [10] was “inactive” throughout.
Turning to `CCN(CC)CCNC(=O)c1ccc2nc(-c3ccccc3)c(-c3ccc(CN4CCC(n5c(=O)[nH]c6ccccc65)CC4)cc3)nc2c1`, the Potency result in [5], in test [6], in test [7], in test [8], in test [9] and in [11] was “inactive” throughout. Besides, the Potency in test [10] was 14.8 µM (active).
Turning to `COc1cc2c(Nc3ccc(NC(=O)c4ccccc4)cc3)ncnc2cc1OCCCN1CCOCC1`, the Potency entry in test [5], in test [6], in [7], in test [8] and in test [11] was “inactive” in each case.
